{"source": "the supplement of paper PMC3334620", "note": "Whole data set: some 33,000 sequences, median “E-score (-0.5 to 0.5)” near -0.032, cut for the highest 2% near 0.36. The list comes from a sample in which the highest values are over-represented; it also holds similar and randomly drawn sequences."}
{"biological_target": "T1, Sko1 (UniProt Q02100)", "T1 sequence": "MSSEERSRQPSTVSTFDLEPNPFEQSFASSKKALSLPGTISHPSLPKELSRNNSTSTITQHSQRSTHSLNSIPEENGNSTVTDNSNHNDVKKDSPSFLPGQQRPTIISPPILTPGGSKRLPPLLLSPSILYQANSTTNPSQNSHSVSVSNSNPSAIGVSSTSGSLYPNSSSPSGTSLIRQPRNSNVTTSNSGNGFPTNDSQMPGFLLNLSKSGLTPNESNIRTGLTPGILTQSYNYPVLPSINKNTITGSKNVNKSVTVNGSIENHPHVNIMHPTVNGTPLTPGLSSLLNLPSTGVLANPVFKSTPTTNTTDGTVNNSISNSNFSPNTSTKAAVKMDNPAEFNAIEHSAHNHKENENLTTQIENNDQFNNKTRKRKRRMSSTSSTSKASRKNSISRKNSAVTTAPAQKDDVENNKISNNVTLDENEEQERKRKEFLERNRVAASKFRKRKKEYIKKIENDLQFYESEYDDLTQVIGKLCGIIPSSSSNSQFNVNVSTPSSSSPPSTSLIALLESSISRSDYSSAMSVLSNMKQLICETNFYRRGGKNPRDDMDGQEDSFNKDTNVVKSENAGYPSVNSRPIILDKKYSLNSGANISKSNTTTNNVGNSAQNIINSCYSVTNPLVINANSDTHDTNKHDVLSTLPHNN", "assay": "PBM E-score (8-mer binding enrichment) (E-score (-0.5 to 0.5)); higher = stronger / more preferred TF binding", "conditions": "protein concentration: 200 nM; construct: GST-full length", "method_in_brief": "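Yeast transcription factors, full-length or as DNA-binding domains, were expressed with a GST tag using PURExpress in vitro transcription/translation. At about 100-200 nM they were applied to universal all-10-mer Agilent arrays, double-stranded by primer extension on fresh or once-stripped slides. Fluorescent anti-GST detected bound protein, and masliner normalised the scans. E-scores for ungapped eight-base words, pooled with reverse complements, came from the Universal PBM Analysis Suite.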"}
{"sequence": "AACTGACG", "PBM E-score": 0.363}
{"sequence": "ATAACGGG", "PBM E-score": 0.00173}
{"sequence": "GCGTTATA", "PBM E-score": 0.194}
{"sequence": "ACGTTATA", "PBM E-score": 0.426}
{"sequence": "AGCTTTGG", "PBM E-score": -0.172}
{"sequence": "CTGTACCC", "PBM E-score": -0.24}
{"sequence": "GCGATTAC", "PBM E-score": 0.144}
{"sequence": "TCGACGCA", "PBM E-score": 0.0313}
{"sequence": "ATTCAAGA", "PBM E-score": 0.0257}
{"sequence": "AACTCTAT", "PBM E-score": -0.186}
{"sequence": "GCGTAACC", "PBM E-score": 0.328}
{"sequence": "ACGCGTCT", "PBM E-score": 0.192}
{"sequence": "TGCGTACA", "PBM E-score": 0.36}
{"sequence": "GATGACGC", "PBM E-score": 0.473}
{"sequence": "GTTACTCA", "PBM E-score": 0.0403}
{"sequence": "CCACGTGC", "PBM E-score": 0.341}
{"sequence": "GGTCAGGA", "PBM E-score": -0.245}
{"sequence": "ACAATACA", "PBM E-score": 0.0868}
{"sequence": "AGCTGTGG", "PBM E-score": -0.296}
{"sequence": "CCGGCTCA", "PBM E-score": -0.162}
{"sequence": "CCACACTC", "PBM E-score": 0.00961}
{"sequence": "CTTAGTTC", "PBM E-score": 0.0167}
{"sequence": "ATTACCTG", "PBM E-score": 0.067}
{"sequence": "ACGTCAGG", "PBM E-score": 0.457}
{"sequence": "ACTACGCG", "PBM E-score": 0.245}
{"sequence": "CACGTTCA", "PBM E-score": 0.171}
{"sequence": "GTGGCGCA", "PBM E-score": 0.0382}
{"sequence": "CTTAGGTC", "PBM E-score": 0.0974}
{"sequence": "GTCTCCTA", "PBM E-score": 0.0919}
{"sequence": "CTAATTAC", "PBM E-score": 0.323}
{"sequence": "CTATCATC", "PBM E-score": 0.0137}
{"sequence": "GAATGACA", "PBM E-score": 0.249}
{"sequence": "AAACATCA", "PBM E-score": 0.189}
{"sequence": "CCGTGTCA", "PBM E-score": -0.186}
{"sequence": "AGCACGAA", "PBM E-score": 0.169}
{"sequence": "AAGTGGTG", "PBM E-score": -0.113}
{"sequence": "CGTCACGC", "PBM E-score": 0.433}
{"sequence": "GTACGCAA", "PBM E-score": 0.399}
{"sequence": "CGTCATAG", "PBM E-score": 0.483}
{"sequence": "CTGCTACA", "PBM E-score": -0.0447}
{"sequence": "AGGCGTCA", "PBM E-score": 0.256}
{"sequence": "ACGTTTAA", "PBM E-score": 0.406}
{"sequence": "TCCCGACA", "PBM E-score": -0.139}
{"sequence": "ACGCACGT", "PBM E-score": 0.403}
{"sequence": "CCGTCTTC", "PBM E-score": -0.306}
{"sequence": "AAACCTTG", "PBM E-score": 0.0199}
{"sequence": "AAGACGAG", "PBM E-score": -0.189}
{"sequence": "ATTACATA", "PBM E-score": 0.386}
{"sequence": "CCGACCAC", "PBM E-score": -0.182}
{"sequence": "GCTCGACA", "PBM E-score": -0.181}
{"sequence": "GTAAAAAC", "PBM E-score": 0.184}
{"sequence": "ACGTGACA", "PBM E-score": 0.394}
{"sequence": "CAAACCAG", "PBM E-score": -0.071}
{"sequence": "CGTATTAA", "PBM E-score": 0.362}
{"sequence": "TGCGTAAA", "PBM E-score": 0.404}
{"sequence": "CCCACGGC", "PBM E-score": -0.145}
{"sequence": "CGGTGACG", "PBM E-score": 0.449}
{"sequence": "CGAAAAGA", "PBM E-score": 0.163}
{"sequence": "AGACGTAC", "PBM E-score": 0.395}
{"sequence": "ACGTATGA", "PBM E-score": 0.473}
{"sequence": "AAAGGTAT", "PBM E-score": 0.0611}
{"sequence": "ACGTGCAT", "PBM E-score": 0.396}
{"sequence": "ACGTGAAC", "PBM E-score": 0.311}
{"sequence": "AAGTAGGG", "PBM E-score": -0.0549}
{"sequence": "AGGAGCCA", "PBM E-score": -0.258}
{"sequence": "CCTACTAA", "PBM E-score": -0.18}
{"sequence": "ACGCGTGA", "PBM E-score": 0.32}
{"sequence": "GCTAGCCC", "PBM E-score": -0.26}
{"sequence": "CGCTCTCA", "PBM E-score": -0.0854}
{"sequence": "ATGATGAC", "PBM E-score": 0.327}
{"sequence": "GACACCAC", "PBM E-score": -0.0851}
{"sequence": "CATTTACA", "PBM E-score": 0.103}
{"sequence": "AATAAGCT", "PBM E-score": 0.0887}
{"sequence": "TAGCGTCA", "PBM E-score": 0.398}
{"sequence": "CTGACCTC", "PBM E-score": -0.296}
{"sequence": "CATTACGC", "PBM E-score": 0.409}
{"sequence": "ACGTGAGT", "PBM E-score": 0.331}
{"sequence": "GGCGTACA", "PBM E-score": -0.0526}
{"sequence": "AACCGTTG", "PBM E-score": -0.00171}
{"sequence": "TTCGTAAA", "PBM E-score": 0.32}
{"sequence": "AAAACGAC", "PBM E-score": 0.113}
{"sequence": "CACTATCC", "PBM E-score": -0.124}
{"sequence": "CCGTACCA", "PBM E-score": -0.118}
{"sequence": "CCCTAGAG", "PBM E-score": -0.32}
{"sequence": "AACCCAGC", "PBM E-score": -0.247}
{"sequence": "AGTACGAG", "PBM E-score": 0.00509}
{"sequence": "ACCCGTAC", "PBM E-score": -0.107}
{"sequence": "AACGTTCA", "PBM E-score": 0.0648}
{"sequence": "AAGTATCT", "PBM E-score": 0.0671}
{"sequence": "GTTTAAGA", "PBM E-score": -0.0752}
{"sequence": "CGGTTCTC", "PBM E-score": -0.0999}
{"sequence": "ATTGACGG", "PBM E-score": 0.0348}
{"sequence": "ACATCCGG", "PBM E-score": -0.227}
{"sequence": "ATTTCTTG", "PBM E-score": 0.164}
{"sequence": "AGTATTTA", "PBM E-score": 0.164}
{"sequence": "GGGTGAAC", "PBM E-score": -0.114}
{"sequence": "GGTAATCA", "PBM E-score": 0.0412}
{"sequence": "AAAACGTA", "PBM E-score": 0.449}
